± gives the standard deviation of the averaged measurements. In all, about 33,000 sequences were measured (“E-score (rank enrichment, -0.5 to 0.5)”: median about -0.0068, highest 2% from about 0.24 on). This is one part of a sample in which the highest values are shown more often than they occur.

In the assay the test system is muMax20 (Max(13-93) K31hArg/K57hArg, M65Nle). As to the kind of experiment: PBM 8-mer E-score (E-score (rank enrichment, -0.5 to 0.5)); higher = stronger preferential binding. The method, then:
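Protein binding microarray (universal PBM chip covering all 10-mers in fixed probe flanks) with chemically synthesized human Max(13-93) bHLH-LZ analogs (not full-length Max) bearing noncanonical residues (hArg, Tha, Aib, Nle at 65) and aromatic Cys staples. Read-out per 8-mer (and its reverse complement): E-score (rank-based enrichment, -0.5 to 0.5) and Z-score of median probe intensity.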
Take ATCTCAAG: the “PBM 8-mer E-score” value was -0.0469 ± 0.0077.
For the sequence ACGTGTAT, the “PBM 8-mer E-score” value worked out at 0.386 ± 0.031.
Under ACGTATTA stands 0.25 ± 0.076.
Regarding CAGCCGTA, the “PBM 8-mer E-score” value stood at -0.128 ± 0.029.
On to AACGAACG, for which the “PBM 8-mer E-score” value was 0.0291 ± 0.073.
With ACATATGG, the “PBM 8-mer E-score” value came to 0.12 ± 0.078.
For the sequence ACATATCG, the “PBM 8-mer E-score” value is 0.046 ± 0.074.
On to ATAATCAG, for which the “PBM 8-mer E-score” value was found to be 0.32 ± 0.072.
On to CGTTATAA, for which the “PBM 8-mer E-score” value worked out at 0.133 ± 0.02.
Consider GTATGGGA, for which the “PBM 8-mer E-score” value came out at -0.111 ± 0.019.
The same measure for ACTATGAT: 0.0767 ± 0.069; for ATTGTAAA: 0.244 ± 0.021.
Regarding GGATAGCC, the “PBM 8-mer E-score” value is -0.138 ± 0.11.
Under CGTGAATC stands -0.00172 ± 0.048; under ATTGACTA, -0.0128 ± 0.0061; under CCATGGTC, -0.1574 ± 0.0011.
As for ATACATTG, the “PBM 8-mer E-score” value is 0.125 ± 0.013.
Regarding AATGTTGT, the “PBM 8-mer E-score” value was found to be 0.28 ± 0.01.
For ACGGTGTG, the “PBM 8-mer E-score” value was -0.143 ± 0.056.
For the sequence AATCACAT, the “PBM 8-mer E-score” value was found to be 0.242 ± 0.066.
As to ACGTTATG, the “PBM 8-mer E-score” value is 0.282 ± 0.057.
On to AAACAAAA, for which the “PBM 8-mer E-score” value was 0.211 ± 0.061.
Consider CAAGCTGA, for which the “PBM 8-mer E-score” value was found to be -0.175 ± 0.11.
Take AAAAAAAG: the “PBM 8-mer E-score” value came out at 0.178 ± 0.016.
The same measure for CCCACGCA: -0.043 ± 0.11; for AATATTGT: 0.256 ± 0.006.
Regarding AACAAAAA, the “PBM 8-mer E-score” value is 0.14 ± 0.044.
Consider CTAGGGAA, for which the “PBM 8-mer E-score” value stood at 0.00576 ± 0.011.
With GGGGGTGA, the “PBM 8-mer E-score” value was -0.107 ± 0.1.
Regarding ATAGGACC, the “PBM 8-mer E-score” value amounted to -0.0994 ± 0.04.
As for GATTATTA, the “PBM 8-mer E-score” value was 0.118 ± 0.064.
In the case of TCTCCGAA, the “PBM 8-mer E-score” value was found to be -0.233 ± 0.047.
ATACAGTC: the “PBM 8-mer E-score” value stood at 0.0784 ± 0.094.
For CAGGCTCA, the “PBM 8-mer E-score” value was -0.0417 ± 0.019.
Under TATAAAGA stands 0.252 ± 0.053.
In the case of AGCACATA, the “PBM 8-mer E-score” value is 0.0478 ± 0.12.
CACCGGCA: the “PBM 8-mer E-score” value came to -0.12 ± 0.023.
Regarding ACCAGAAC, the “PBM 8-mer E-score” value was determined as 0.0216 ± 0.026.
On to TTACTAAA, for which the “PBM 8-mer E-score” value was 0.123 ± 0.07.
Turning to AGGGGAAG, the “PBM 8-mer E-score” value is -0.0693 ± 0.071.
Under CTATAAAC stands 0.144 ± 0.0027; under CGGCTACC, -0.274 ± 0.058.
ATTAACAG: the “PBM 8-mer E-score” value was 0.0428 ± 0.24.
On to ATTCTAGA, for which the “PBM 8-mer E-score” value was determined as 0.0758 ± 0.1.
Under CACACATA stands 0.12 ± 0.12.
The same measure for AAACTTGA: 0.241 ± 0.0031; for AAAAAGAT: 0.24 ± 0.03; for CGCTCGAA: -0.156 ± 0.0039.
As to CGCGCTAA, the “PBM 8-mer E-score” value came to -0.0154 ± 0.16.
The same measure for ATTAATCA: 0.2533 ± 0.00043; for ACAACCAC: 0.033 ± 0.02; for GTTAACAA: 0.17 ± 0.0025.
Take CCGTAAAG: the “PBM 8-mer E-score” value is 0.104 ± 0.11.
Consider AAATGTAG, for which the “PBM 8-mer E-score” value is 0.0928 ± 0.084.
For the sequence CTATGGTC, the “PBM 8-mer E-score” value was found to be -0.125 ± 0.061.
As for GCCTCGAC, the “PBM 8-mer E-score” value is -0.225 ± 0.022.
With TTACAAAA, the “PBM 8-mer E-score” value was found to be 0.126 ± 0.043.
With GCGTGACC, the “PBM 8-mer E-score” value stood at 0.0743 ± 0.024.
On to ATCCTCAT, for which the “PBM 8-mer E-score” value was found to be -0.11 ± 0.076.
The same measure for ACGCACAG: -0.11 ± 0.11; for TCCCTAGA: -0.0505 ± 0.13; for ACACGTGG: 0.446 ± 0.062.
Take GGGTCGAC: the “PBM 8-mer E-score” value turned out to be -0.00629 ± 0.1.
As for ATAAAGCA, the “PBM 8-mer E-score” value came to 0.243 ± 0.037.
For CACGCGGC, the “PBM 8-mer E-score” value turned out to be 0.281 ± 0.064.
On to CCAATCCG, for which the “PBM 8-mer E-score” value turned out to be -0.198 ± 0.078.
In the case of CGGTTTTC, the “PBM 8-mer E-score” value came to 0.00594 ± 0.054.
With CCCTCATA, the “PBM 8-mer E-score” value turned out to be 0.135 ± 0.065.
The same measure for CTGATATA: 0.0184 ± 0.051; for CATCCGGA: -0.0933 ± 0.064.
As for ATTTAATA, the “PBM 8-mer E-score” value is 0.245 ± 0.097.
For the sequence TCATACGA, the “PBM 8-mer E-score” value is 0.2 ± 0.064.
As to GTTTTCAA, the “PBM 8-mer E-score” value is 0.258 ± 0.079.
Regarding AATAGGTC, the “PBM 8-mer E-score” value came to -0.0485 ± 0.14.
For the sequence GACGCTAA, the “PBM 8-mer E-score” value came out at -0.13 ± 0.072.
For the sequence GATAACAA, the “PBM 8-mer E-score” value was 0.0646 ± 0.12.
With ATGTAACG, the “PBM 8-mer E-score” value was 0.122 ± 0.029.
Consider GGGAACGA, for which the “PBM 8-mer E-score” value came out at -0.0255 ± 0.026.
Turning to CATTACAA, the “PBM 8-mer E-score” value was determined as 0.184 ± 0.097.
As for ACTTCCTC, the “PBM 8-mer E-score” value came to 0.052 ± 0.096.
On to CCCAATTA, for which the “PBM 8-mer E-score” value is 0.187 ± 0.097.
In the case of CATTAGAA, the “PBM 8-mer E-score” value is 0.0939 ± 0.015.
Regarding CCGTGACA, the “PBM 8-mer E-score” value turned out to be 0.0799 ± 0.03.
For CATAACAA, the “PBM 8-mer E-score” value was 0.147 ± 0.03.
As for TAGTATCA, the “PBM 8-mer E-score” value was 0.131 ± 0.033.
With AAGGATAC, the “PBM 8-mer E-score” value is -0.00358 ± 0.02.
GCATGTCC: the “PBM 8-mer E-score” value is 0.00639 ± 0.093.
For the sequence CTACGTGA, the “PBM 8-mer E-score” value was -0.0185 ± 0.092.
The same measure for GCCACCCC: -0.0921 ± 0.047.
Regarding CTTAAATA, the “PBM 8-mer E-score” value worked out at 0.0909 ± 0.014.
Take TTAAAGAA: the “PBM 8-mer E-score” value is 0.17 ± 0.072.
With GTGTGATA, the “PBM 8-mer E-score” value is 0.154 ± 0.018.
Consider CACGAGCA, for which the “PBM 8-mer E-score” value was found to be -0.159 ± 0.013.
As for CACGTGCA, the “PBM 8-mer E-score” value was found to be 0.451 ± 0.049.
Under AATAATAC stands 0.16 ± 0.018; under CCGTGTTA, 0.103 ± 0.017; under TAAATGAA, 0.114 ± 0.11.
With AGCATAAA, the “PBM 8-mer E-score” value was 0.158 ± 0.013.
As to CGCAGGGA, the “PBM 8-mer E-score” value worked out at -0.135 ± 0.074.
Take GAACGCCA: the “PBM 8-mer E-score” value worked out at -0.206 ± 0.021.
As to CAGCCAAG, the “PBM 8-mer E-score” value is -0.147 ± 0.066.
Turning to GAGCATGC, the “PBM 8-mer E-score” value was 0.217 ± 0.12.
Take CATGTCTA: the “PBM 8-mer E-score” value is 0.0944 ± 0.042.
Consider ATGGATCG, for which the “PBM 8-mer E-score” value is -0.294 ± 0.055.
On to CTTTCGGC, for which the “PBM 8-mer E-score” value is -0.149 ± 0.041.
Turning to AGCACGCG, the “PBM 8-mer E-score” value came out at 0.238 ± 0.13.
The same measure for ACATAGTA: 0.0946 ± 0.04.
Take ACTTCAAC: the “PBM 8-mer E-score” value is 0.11 ± 0.041.
Under TAAGCATA stands 0.11 ± 0.096; under CGCACGCG, 0.171 ± 0.035.

Values taken from the supplement of paper PMC12636033.
